# HSV augment: HSV replication enhancement | maximum fold increase | HSV replication augmentation in cells, fold increase | 220,000 compounds, 0.005% hits; in the data active = maximum fold increase above about 1.5; tested in PC3 cells
# Insulin prom up: MIN6 insulin promoter up-regulation. 190,000 compounds, 0.3% hits. z-score at 5 µM. MIN6 insulin promoter-GFP reporter, high-content imaging; active compounds read high;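 active = z-score above 3 at 5 µM with at least 500 cells counted in the well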
# INS promoter inh: TRM-6 insulin promoter activity inhibition; TRM-6 cells (human fetal islet line), insulin promoter-eGFP reporter, imaging; reporter expression induced with tamoxifen; inhibition, % at 2 µM; 130,000 compounds, 0.9% hits; AID 1273;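 active = inhibition above the mean plus 3 SD, with well images judged a real hit on visual review, cut at about 60% in these data, passing the limit was not always enough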
# HMGR II inh: inhibitors of class II HMG-CoA reductase from Enterococcus faecalis | purified E. faecalis HMGR, NADPH absorbance 340 nm kinetic | inhibition, % at 10 µM | 190,000 compounds, 0.41% hits;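 active = inhibition above a set limit, the median over all tested compounds plus 3 SD, cut at about 9.5% in these data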;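 also: enzyme runs in reverse so mevalonate oxidation gives rising NADPH absorbance; 0% = complete reaction with DMSO and 100% = background rate lacking mevalonate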
# * = called active by the depositor; i = inactive; ? = inconclusive; / = no result shown. Rows were chosen to be rich in hits. Some 1.1% of all compounds tested hit in one or more screens of this group.
SMILES,HSV augment,Insulin prom up,INS promoter inh,HMGR II inh
O=C(O)/C=C/c1ccc2ccccc2n1,i,1.3,12,-1
CCOC(=O)C1CC(c2ccccc2)=NNC1=O (centres undefined),i,0.28,26,-7
CC1CN(c2nc(-c3ccccc3)nc3ccccc23)CC(C)O1 (centres undefined),i,0.69,92*,-6
O=C(Cc1n[nH]c(=O)c2ccccc12)NCc1ccccn1,i,0.02,40,10*
NS(=O)(=O)c1cc2c(cc1Cl)NC(Cc1ccccc1)NS2(=O)=O (centres undefined),i,0.45,/,/
O=C1COc2ccc(C(=O)CSc3nnc(Cc4cccs4)n3-c3ccccc3)cc2N1,i,-0.17,71*,-6
CC(C)CNC(=O)CSc1ccc(Cl)cc1,i,-0.37,-8,37*
CC(CNC(=S)Nc1cc(F)cc(F)c1)CSc1ccc(Cl)cc1 (centres undefined),i,-0.81,/,-10
CCN1C(=O)CSc2ccc(C(=O)NCc3ccccc3OC)cc21,i,3.1*,-3,-6
Cc1ccc(C2CC(=O)NC(SCc3ccccc3)=C2C#N)o1 (centres undefined),i,3.4*,/,-3
Cc1nn2c(NC(C)C)c3c(nc2c1-c1ccccc1)CCC3,i,-1.4,/,/
COc1cc(S(=O)(=O)N2CCC(c3nc4ccccc4s3)CC2)ccc1S(=O)(=O)NC1CCCC1,i,0.35,62,14*
COc1ccc(Cl)cc1N(CC(=O)N(C)C)S(=O)(=O)c1ccc(C)c([N+](=O)[O-])c1,i,-0.87,-89,7
COc1cc(NC(=O)CN(C)Cc2ccc(OC(F)F)cc2)c(C)cc1[N+](=O)[O-],i,-4.5,/,-3
Cc1nnc(NC(=O)c2ccc3ccccc3n2)s1,i,-0.35,/,-1
O=C(CN1C(=O)c2ccccc2C1=O)Nc1sc2c(c1C(=O)NCc1ccco1)CCCC2,i,0.54,92*,-2
COC(=O)c1cnc2ccccc2n1,i,/,-26,-3
COc1ccc(C(=O)N2CCC(C(=O)Nc3ccccc3C)CC2)cc1OC,i,0.07,/,10*
COc1ccc(S(=O)(=O)N2CC(O)C[C@H]2C(=O)OCC(=O)N2CCCCCC2)cc1 (some centres undefined),i,-0.03,/,-3
N=C(N=C(N)N)N1CCc2ccccc21,i,-0.33,/,-14
CC(=O)N(c1ccccc1)c1nc(/C=C/C(=O)Nc2c(C)cc(C)cc2C)cs1,i,/,-10,-3
c1cnc(NC2CCCCCC2)nc1,i,-0.62,41,1
Cc1cc(NC(=S)NC(=O)/C=C/c2ccc(S(=O)(=O)N3CCOCC3)cc2)ccc1Br,i,-0.69,/,-4
Cc1ccc(C(=O)N2CCOCC2)cc1Cl,i,0.07,-54,-2
Cc1nnc(SC/C=C/c2ccccc2)n(N)c1=O,i,0.4,-89,9.8*
SMILES,HSV augment,Insulin prom up,INS promoter inh,HMGR II inh
COCCCNC(=O)c1c(NC(=O)C2COc3ccccc3O2)sc2c1CCCC2 (centres undefined),i,/,87*,-4
Cc1ccccc1-c1oc(C)c(C)[n+]1[O-],i,-0.12,/,15*
COC(=O)/C(C#N)=C1/C=Cc2ccccc2N1C,i,/,81*,-3
CCC(C)NC(=O)Cn1cc(S(=O)(=O)N2CCN(c3ccccc3F)CC2)c2ccccc2c1=O (centres undefined),i,-0.11,/,-4
O=C(NCC1CCCO1)C1CCN(S(=O)(=O)N2CCCC2)CC1 (centres undefined),i,3.6*,/,-3
CCc1nc2oc3cc(OC)ccc3c(=O)c2c(=O)n1Cc1ccccc1,i,0.65,67*,-3
COc1ccc(S(=O)(=O)c2nnn(-c3ccccc3Cl)c2N)cc1,i,-0.56,73*,-4
COc1ccccc1NC(=O)c1ccc(NC(=O)CN(C)Cc2ccccc2F)cc1,i,-0.13,/,-5
COc1ccc(N(CC(=O)NCc2ccc(Cl)cc2)S(=O)(=O)c2ccccc2[N+](=O)[O-])c(OC)c1,i,/,/,-6
CCN(CC)CCCNc1nc(C)cc(COC)c1C#N,i,0.68,/,5
Cn1cc(/C=C2\SC(=S)N(NC(=O)c3cccc(Cl)c3)C2=O)c2ccccc21,?,7.3*,/,/
CC(=O)c1ccc(NC(=S)Nc2cccc(Cl)c2C)cc1,i,0.38,/,-7
O=c1[nH]c(=O)n(Cc2ccccc2)c2nc(-c3ccc(Oc4ccc(F)cc4)c([N+](=O)[O-])c3)n(CCO)c12,i,0.18,74*,-5
C=CCNc1ncnc2c1[nH]c1ccc(Cl)cc12,i,0.14,93*,-2
Cc1ccc(-n2c(C)nc3oc4ccccc4c(=O)c3c2=O)cc1,i,3.9*,9,0
Cc1nc2c([nH]c3ccccc32)c(=O)n1N,i,-0.34,100*,-3
COc1ccc(CN(C)CC(=O)Nc2cc(OC)c([N+](=O)[O-])cc2C)c(OC)c1,i,0.15,71*,-3
CCCC(=O)Nc1sc2c(c1C(=O)OCC)CC(C)(C)OC2,i,/,75*,0
Fc1ccccc1CSc1nc2ccccc2[nH]1,/,0.41,74*,-1
COc1cccc(Oc2ccc(N/C=C/C(=O)C(C)(C)C)cc2)c1,i,0.23,75*,-5
Cc1cc(C(F)F)n2nc(C(=O)Nc3ccc(S(=O)(=O)N4CCCCCC4)cc3)nc2n1,i,/,100*,-2
CCOC(=O)c1c(NC(C)=O)sc2c(O)c(CN3CCN(CC)CC3)ccc12,i,-0.84,86*,2
COc1ccc(CN2CCN(C(C)C)C(CCO)C2)cc1Cn1cncn1 (centres undefined),i,1.7,/,0
COC(=O)C1CCN(CC(=O)NC(=O)NC2CCCCC2)CC1,i,1.2,33,-3
CCOC(=O)/C=C/C(=O)OCC(=O)Nc1ccc(C)cc1,i,0.44,56,11*
SMILES,HSV augment,Insulin prom up,INS promoter inh,HMGR II inh
CN(C)c1ccc(NC(=O)COC(=O)c2cc(=O)c3ccccc3o2)cc1,i,-1.4,67*,-6
Nc1ccc2nc(SCC(=O)N3CCN(c4ccccc4)CC3)sc2c1,i,-1.2,/,/
COC(=O)c1cc2c(C)c(C)c3ccccn3c-2c1C(=O)OC,i,/,-46,-7
CCOC(=O)c1c(C)n(C)c2ccc(OC)c([N+](=O)[O-])c12,i,0.23,/,-2
COc1ccc(C(=O)N/C=C/n2cnc3cc(C(F)(F)F)ccc32)cc1,i,-0.26,/,/
Nc1nc(SCC(=O)N2CCc3ccccc3C2)[nH]c(=O)c1-c1ccccc1,i,-0.38,75*,1
O=C(C(=S)N1CCOCC1)c1c[nH]c2ccccc12,i,0.38,/,0
CCn1nnc(-c2ccc(N)cc2)n1,i,-0.38,/,-10
COc1ccc(NC(=O)CSc2nncs2)cc1S(N)(=O)=O,i,-0.73,/,/
CC(=O)Nc1cccc(NC(=O)CSc2nnnn2-c2ccc3c(c2)OCO3)c1,i,-0.01,/,/
Cc1csc2ncnc(N3CCN(C(=O)Nc4ccc(OC(F)(F)F)cc4)CC3)c12,i,/,/,/
Cc1ccc2[nH]c(-c3ccccc3)c(CN(C)C)c(=O)c2c1,i,4.2*,-17,-2
S=C(Nc1ccc(Cl)cc1)N1CCCCC1,i,0.28,16,0

# Compound activity from PubChem.
